Source: PubChem BioAssay (NCI)
This is part of a sample that, as a whole, favours compounds with a hit. Of some 83,000 tested, about 20% had one in any assay.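 Note: values are percent growth. 100 is the growth of untreated cells, values between 100 and 0 indicate rising inhibition; between -100 and 0 indicates cell death.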 Unmarked numbers belong to inactive results. Calls of active or inactive are those of the source. Rule for the calls: active = growth percent below 10; inactive = the rest.

Tested on: CAKI-1 renal
Test: NCI-60 one-dose screen, 48 h (100 = growth as untreated, 0 = no growth, -100 = all killed)
Conditions: 10 µM unless noted

Question: `O=C(Nc1ccc(Cl)cc1)Nc1ccc(Cl)c(Cl)c1` was tested. Which growth did it give?
Answer: -1.31% (active)

Question: Which growth does the source give for `CC(C)Cc1ccc(C(C)C(=O)NCc2ccc(Cn3c(=O)sn(-c4ccc(Cl)cc4)c3=O)cc2)cc1` (stereo not given) here?
Answer: 74.7%

Question: With `COc1ccc(/C=N/NC(=O)c2cccc3cc[nH]c23)cc1O` as the compound, how does the growth read?
Answer: 46.5%

Question: How did the growth turn out when `COc1cc(NCC(O)CN(CC(C)C)C2CCCC2)c2ncccc2c1` (stereo not given) was run?
Answer: 94.6%

Question: How did the growth turn out when `COc1cccc(CCC(=O)c2cc3c(N)c(C(=O)Nc4ccccc4)sc3nc2C)c1` was run?
Answer: 28.4%

Question: `CN1CCN(CCCNc2nccc(-c3c(-c4ccc(F)c(O)c4)nc4sccn34)n2)S1(=O)=O` was tested. Which growth did it give?
Answer: 95.5%

Question: `COc1ccccc1Nc1cc(O)c2c(=O)cc(-c3ccccc3)oc2c1` was tested. Which growth did it give?
Answer: 41.3%

Question: `C[C@@H]1CN(Cc2ccc(/C=C/c3n[nH]c4ccc5nc(-c6cn[nH]c6C(F)(F)F)c6c(c5c34)CCCC6)cc2)C[C@H](C)O1` was tested. Which growth did it give?
Answer: 1.97% (active)

Question: Which growth does the source give for `COc1ccc(-c2ncc(-c3ccccc3)[nH]2)cc1OC` here?
Answer: 108%

Question: Which growth does the source give for `CCOC(=O)c1ccc(Nc2ccnc(SCC(=O)c3ccc(C#N)cc3)n2)cc1` here?
Answer: 57.1%

Question: How did the growth turn out when `CCCCCCCCCCCCCCCCCCOc1ccccc1N` was run?
Answer: 67.8%

Question: Which growth does the source give for `COc1ccc(C2CC(c3cccc(Nc4ccncc4)c3)=NN2c2ccc(Cl)cc2)cc1` (stereo not given) here?
Answer: 24.5%

Question: Which growth does the source give for `O=C(Nc1ccccc1)Oc1ccccc1-c1ccccc1` here?
Answer: 88.2%

Question: How did the growth turn out when `Clc1ccc(C2CC(c3cccc(Nc4ccncc4)c3)=NN2c2ccc(Cl)cc2)cc1` (stereo not given) was run?
Answer: -59.6% (active)

Question: With `Clc1ccc(N2N=C(c3cccc(Nc4ccncc4)c3)CC2c2ccc(Br)cc2)cc1` (stereo not given) as the compound, how does the growth read?
Answer: 27.3%
